In PubChem BioAssay (NCATS):
Results filed as inconclusive are left out. Unmarked numbers belong to inactive results. Calls of active or inactive are those of the source. Calls come from the whole dose curve; as a rule, active = well fitted activation curve with a large enough effect; inconclusive = small, poorly fitted or top-dose-only effect; inactive = no such curve, though single readings can be large or run the other way.

Target: Cellular tumor antigen p53 (Homo sapiens) (UniProt P04637)
Assay: Primary qHTS for small molecule compounds that upregulate eGFP-tagged delta133p53alpha (in N-terminal) cells. (AID 2060322); note: nearly all actives have a fitted effect of over 75% in size;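 for activation: series mostly up to about 56 µM; 0% = DMSO vehicle and 100% = reference activator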
Details: NCI-H358 eGFP-delta133p53alpha fluorescence, 24 h; activation: hits give high values
How it was run: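 NCI-H358 cells pre-induced 24 h with 10 ng/ml doxycycline to express N-terminal eGFP-delta133p53alpha, then dosed 24 h at 37C without doxycycline; fixed, Hoechst-stained, GFP intensity by laser scanning cytometry, normalized to DMSO (0%) and 57.5 uM 5-azacytidine (100%).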
Potency is the fitted concentration of half-maximal effect.

Sequence of Cellular tumor antigen p53 (Homo sapiens) (P04637 whole entry, looked up): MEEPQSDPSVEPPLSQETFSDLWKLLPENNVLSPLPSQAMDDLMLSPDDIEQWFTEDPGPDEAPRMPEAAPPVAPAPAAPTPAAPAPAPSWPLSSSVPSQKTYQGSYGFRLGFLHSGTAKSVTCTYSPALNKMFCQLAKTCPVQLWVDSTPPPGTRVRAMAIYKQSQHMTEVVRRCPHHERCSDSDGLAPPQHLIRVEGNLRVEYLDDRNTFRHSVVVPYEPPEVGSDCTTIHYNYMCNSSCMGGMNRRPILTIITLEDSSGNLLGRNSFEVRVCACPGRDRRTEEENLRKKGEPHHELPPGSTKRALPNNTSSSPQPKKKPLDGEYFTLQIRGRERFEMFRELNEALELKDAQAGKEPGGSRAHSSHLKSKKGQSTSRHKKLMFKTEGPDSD

Row | SMILES | activation [%] | Potency
1 | CC(C)=CC1C[C@](C)(O)[C@@H]2[C@H]3CCC4[C@@]5(C)CC[C@H](O[C@@H]6OC[C@H](O)[C@H](O[C@@H]7O[C@H](CO[C@@H]8O[C@H](CO)[C@@H](O)[C@H](O)[C@H]8O)[C@@H](O)[C@H](O)[C@H]7O)[C@H]6O[C@@H]6O[C@@H](C)[C@H](O)[C@@H](O)[C@H]6O)C(C)(C)[C@@H]5CC[C@@]4(C)[C@@]34CO[C@@]2(C4)O1 (stereo partly specified) | -4.46 | –
2 | CC1(C)C[C@H]2C3=CCC4[C@@]5(C)CC[C@H](O[C@H]6O[C@H](C(=O)O)[C@@H](O)[C@H](O)[C@H]6O[C@H]6O[C@H](CO)[C@@H](O)[C@H](O)[C@H]6O[C@@H]6O[C@H](CO)[C@@H](O)[C@H](O)[C@H]6O)[C@](C)(CO)C5CC[C@@]4(C)[C@]3(C)CC[C@@]2(C)[C@H](O[C@@H]2OC[C@H](O)[C@H](OC3O[C@H](CO)[C@@H](O)[C@H](O)[C@H]3O)[C@H]2O)[C@@H]1O (stereo partly specified) | -19.8 | –
3 | CC/C=C\CC1C(=O)C=CC1(CCCCC1CCC(=O)O1)OC(C)=O (stereo unspecified) | 9.92 | –
4 | C=C1CCC[C@]2(C)CC[C@@H](C(=C)C(=O)O)[C@H](O)[C@@H]12 | -7.63 | –
5 | C=CCc1ccc(O[C@@H]2O[C@H](CO[C@@H]3O[C@@H](C)[C@H](O)[C@@H](O)[C@H]3O)[C@@H](O)[C@H](O)[C@H]2O)cc1 | 3.57 | –
6 | CC(=O)N[C@H]1[C@H](O[C@H]2CC[C@@]3(C)C(CC[C@]4(C)C3CC=C3C5CC(C)(C)CC[C@]5(C(=O)O)C(O)C[C@]34C)C2(C)C)O[C@H](CO[C@@H]2O[C@H](C)[C@H](O)[C@H](O)[C@H]2O[C@@H]2OC[C@@H](O)[C@H](O)[C@H]2O)[C@@H](O)[C@@H]1O (stereo partly specified) | 13.4 | –
7 | C[C@@H]1CCO[C@H]2Cn3cc(C(=O)NCc4ccc(F)cc4F)c(=O)c(O)c3C(=O)N12 | 32.3 | –
8 | Cc1ccccc1NC(=O)Nc1ccc(CC(=O)N(C)[C@@H](CC(C)C)C(=O)NCC[C@H](NC(=O)[C@@H]2CCCN2S(=O)(=O)c2cc(Cl)cc(Cl)c2)C(=O)O)cc1 | 1.67 | –
9 | C1=Cc2ccccc2C(=C2CCN(CCCCc3nn[nH]n3)CC2)c2ccccc21 | -3 | –
10 | O=C(c1ccccn1)N(Cc1cccs1)C1(C(=O)NC2CCCCC2)CCCCC1 | -1.67 | –
11 | CC(=O)O[C@@H]1[C@@H](OC(C)=O)[C@H](C)O[C@@H](O[C@H]2[C@@H]3C=CO[C@@H](O[C@@H]4O[C@H](CO)[C@@H](O)[C@H](O)[C@H]4O)[C@@H]3[C@@]3(CO)O[C@@H]23)[C@@H]1OC(=O)/C=C/c1ccccc1 | -1.53 | –
12 | C=C1CCC2[C@](C)(CCC[C@@]2(C)C=O)[C@H]1CC/C(C)=C/CO (stereo partly specified) | 11.5 | –
13 | C=C1C(=O)O[C@@H]2/C=C(\C)CC/C=C(\C)CC[C@@H]12 | – | 21.3 µM (active)
14 | CC1C(=O)CC2C3CCC(C(=O)O)C12CC3(C)CO (stereo unspecified) | 9.92 | –
15 | COC1CC(OC2CCC3(C)C(=CCC4C3C(OC(C)=O)C(OC(=O)/C=C/c3ccccc3)C3(C)C(C(C)O)CCC43O)C2)OC(C)C1OC1CC(OC)C(OC2OC(C)C(OC3OC(CO)C(O)C(O)C3O)C(OC)C2O)C(C)O1 (stereo unspecified) | 2.29 | –
16 | CC(=O)O[C@H](C[C@@H](C)[C@H]1C(=O)[C@H](O)[C@@]2(C)[C@@H]3CCC4C(C)(C)[C@@H](O[C@@H]5OC[C@H](O)[C@H](O)[C@H]5O)CC[C@@]45C[C@@]35CC[C@]12C)[C@@H]1OC1(C)C (stereo partly specified) | 8.04 | –
17 | CC(=O)O[C@@H]1C[C@@]2(C)C(CC[C@]3(C)C2CC=C2C4CC(C)(C)CC[C@]4(C(=O)O)CC[C@]23C)C(C)(C)[C@H]1O (stereo partly specified) | 13.4 | –
18 | C[C@H]1CC[C@@]2(OC1)O[C@H]1CC3C4CC[C@H]5C[C@@H](O)CC[C@]5(C)C4CC(=O)[C@]3(C)[C@H]1[C@@H]2C (stereo partly specified) | 25.9 | –
19 | CC1CCC2(C(=O)O)CCC3(C)C(=CCC4C5(C)CCC(O)C(C)(C(=O)O)C5CCC43C)C2C1(C)O (stereo unspecified) | -8.4 | –
20 | COc1c2ccoc2cc2oc(CO[C@@H]3O[C@H](CO)[C@@H](O)[C@H](O)[C@H]3O)cc(=O)c12 | -23.2 | –
21 | C#C[C@]1(OC(C)=O)CC[C@H]2[C@@H]3CCC4=C[C@@H](OC(C)=O)CC[C@@H]4[C@H]3CC[C@@]21C | 6.33 | –
